Results as given in PubChem BioAssay (Tox21).
Results filed as inconclusive are left out. Where a call stands in place of a potency, no number is given. Unmarked numbers belong to inactive results. Calls of active or inactive are those of the source. Calls follow the shape of the dose curve; as a rule, active = well fitted cell-killing curve with a large enough effect in the repeat runs; inconclusive = weak or mixed curves, or effect the other way; inactive = flat fitted curve, though single readings scatter.

test: qHTS assay to identify small molecule agonists of the sonic hedgehog signaling (Shh) pathway - cell viability counter screen (AID 1259366); conditions: NIH/3T3 Gli1-Luc viability, CellTiter-Fluor, 24 h; series mostly up to 92.4 µM; also: nearly all actives have a fitted effect of over 50% in size
Source text: National Center for Advancing Translational Sciences [NCATS]
NIH Chemical Genomics Center [NCGC]
U.S. Environmental Protection Agency [EPA]
National Institutes of Environmental Health Sciences [NIEHS]
National Toxicology Program [NTP]
U.S. Food and Drug Administration [FDA]
The sonic hedgehog (Shh) pathway is essential for normal embryonic development. Dysregulation of the Shh pathway can cause severe developmental defects in organs. Therefore chemicals that interfere with the pathway are potential developmental toxicants. A cell line designated 3T3Gli1-Luc (DMB/OARSA/CFSAN/FDA, Laurel, MD), a NIH/3T3 derived clone containing stably integrated Gli1-Luc reporter is used to detect chemical interference of the Shh pathway, by changes in the expression of the firefly Luc gene under the control of the Gli1 transcriptional response element. This cell line was used to screen Tox21 libraries for identifying and prioritizing the potential developmental toxicants that interfere Shh pathway. The cytotoxicity of the compounds was tested in parallel by measuring the cell viability using CellTiter-Fluor assay system (Promega, Madison, WI) in the same wells.
Tox21 Assay Protocol Summary:
3T3 Gli1-Luc cells were dispensed at 2,000 per well in 5uL of culture medium into white solid bottom 1536-well plates (Greiner Bio-One, Monroe, NC) using a Multidrop Combi (Thermo Scientific, Waltham, MA) dispenser. The assay plates were incubated at 37 C and 5% CO2 for 4hr, and then 23nL of compounds dissolved in DMSO and positive control were transferred using a Pintool station (Wako, San Diego, CA). The assay plates were incubated at 37C and 5% CO2 for 24hr. For viability read, after 23hr of compound treatment, 1uL of CellTiter-Fluor reagent (Promega Corporation, Madison, WI) was added to each well of the assay plates using Flying Reagent Dispenser (FRD, Aurora Discovery, San Diego, CA) and incubated the assay plates at 37C for 1hr. The fluorescence signal was quantified using a ViewLux plate reader (Perkin Elmer, Shelton, CT).

SMILES	Potency	viability change, negative = cytotoxic
Cc1c[nH]c(=S)[nH]c1=O	inactive	
OCc1c2ccccc2cc2ccccc12	inactive	
Cc1c(N)cccc1N	inactive	
COC(C)CCO (stereo not given)	inactive	
NS(=O)(=O)c1cc(-c2nn[nH]n2)c(NCc2cccs2)cc1Cl	inactive	
CCCOc1ccc2c(c1)CC[C@@H]1[C@@H]2CC[C@]2(C)C(OC)CC[C@@H]12 (stereo not given in full)	inactive	
COC(=O)c1ccc2cc(C(=O)OC)ccc2c1		0.624% [at 19 µM]
O=C1CCCCC1C1CCCCC1 (stereo not given)	inactive	
O=Cc1ccc(F)c(Br)c1	inactive	
C=CCc1cc(OC)c(O)c(C(=O)NCCO)c1	inactive	
CN1CCN(c2c(F)cc3c(=O)c(C(=O)O)cn4c3c2SCC4)CC1	inactive	
CCCCNCCCC	inactive	
CN1CCC[C@@H]1Cc1c[nH]c2ccc(CCS(=O)(=O)c3ccccc3)cc12	inactive	
CC(=O)OC(C)OC(C)=O	inactive	
C1CSCCS1	inactive	
CCOc1ccc2nc(N)sc2c1	inactive	
C[C@]12CCC(=O)C=C1CC[C@@H]1[C@@H]2CC[C@@]2(C)[C@H]1CC[C@]2(O)C(=O)CO	inactive	
COC(=O)c1ccc(OC)cc1	inactive	
CC(C)OC(C)C	inactive	
CC(C)C1=CC2=CC[C@@H]3[C@](C)(CCC[C@@]3(C)C(=O)O)[C@H]2CC1	inactive	

SMILES	Potency	viability change, negative = cytotoxic
Nc1ccc2ccccc2c1S(=O)(=O)O	inactive	
O=C(Cl)c1cccc([N+](=O)[O-])c1	inactive	
CCOC(=O)C1CC(=O)C(=C(O)C2CC2)C(=O)C1 (stereo not given)	inactive	
CC(C)(C)c1ccc(OC(=O)c2ccccc2O)cc1	inactive	
NC1=NCC2c3ccccc3Cc3ccccc3N12 (stereo not given)	inactive	
CN1CCN(c2c(F)cc3c(=O)c(C(=O)O)cn(CCF)c3c2F)CC1	inactive	
CC(C)NC[C@@H](O)COc1cccc2ccccc12	inactive	
N#CSCC(=O)O	inactive	
CC(C)(C)C1CCCCC1=O (stereo not given)	inactive	
Cc1ccccc1C(=O)Nc1ccc(C(=O)N2CCCC(O)c3cc(Cl)ccc32)c(C)c1 (stereo not given)	inactive	
COc1ccc2nc(NC(=O)Nc3ccccc3)sc2c1	inactive	
Clc1cccc(-c2cc(Cl)cc(Cl)c2)c1	inactive	
CC(=O)Oc1cc(C(C)C)c(OCCN(C)C)cc1C	inactive	
CN1CCN(C2=Nc3cc(F)ccc3Cc3ccccc32)CC1	inactive	
O=c1oc2c(O)c(O)cc3c(=O)oc4c(O)c(O)cc1c4c23		-17.2% [at 19 µM]
Cc1cc(S(=O)(=O)O)c(N)cc1Cl	inactive	
NC(=O)Cc1cccc(C(=O)c2ccccc2)c1N	inactive	
COc1ccccc1OCC(O)COC(N)=O (stereo not given)	inactive	
OCC(CBr)(CBr)CBr	inactive	
Cc1cn([C@@H]2O[C@H](CO)[C@@H](O)[C@@H]2F)c(=O)[nH]c1=O	inactive	
